Hits are enriched below; roughly 5.1% of the tested compounds scored in any of these assays.
KCC2 mod: modulators of human KCC2 chloride dependent transport | KCC2 cells, thallium flux FluoZin-2 fluorescence | 190,000 compounds, 2.2% hits | AID 1456 | B-score of Tl+ flux slope (higher = more flux/activation; lower = inhibition) at 10 µM | Q9H2X9;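 active = thallium flux slope and its plate-corrected score both differing from the plate sample mean at a set confidence after two filtering rounds, in either direction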;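 also: slope of fluorescence scaled to starting intensity during 10 to 20 s after thallium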
S1P3 antagonist: antagonists of human S1P3 receptor; CHO S1P3 NFAT-BLA reporter, FRET fluorescence, antagonist mode; 170,000 compounds, 0.27% hits; AID 485; inhibition, % at 4.98 µM;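 active = inhibition above the plate cutoff, the mean inhibition of test wells on that plate plus 3 SD, cut at about 28% in these data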;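 also: cells challenged with S1P at its EC80 of 0.8 µM; blue over green emission ratio from cleaved BLA substrate after 4 h stimulation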
RAM inhibit: yeast RAM network inhibition | S. cerevisiae dse1pr::URA3 reporter, 5-FOA growth OD615, 2 d; analog-sensitive cbk1-as2 kinase mutant strain | 190,000 compounds, 1.8% hits | inhibition, % at 50 µM | AID 868;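 active = inhibition above a set limit, 3 SD over mean compound inhibition, cut at about 8.4% in these data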;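 also: inhibition rescues growth on 5-FOA so higher OD means more RAM inhibition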
ROMK mod: modulators of human ROMK potassium channel; P48048; Tet-inducible ROMK, thallium flux fluorescence; actives lie on both sides; B-score at 10 µM; 130,000 compounds, 2% hits; AID 1918;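 active = signal ratio slope over the read window, or its plate-corrected B-score, at least 3 SD from the plate mean, either direction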;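 also: B-score of the F/F0 ratio slope over 7 to 12 s after thallium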
Target sequence (P48048 whole entry, looked up): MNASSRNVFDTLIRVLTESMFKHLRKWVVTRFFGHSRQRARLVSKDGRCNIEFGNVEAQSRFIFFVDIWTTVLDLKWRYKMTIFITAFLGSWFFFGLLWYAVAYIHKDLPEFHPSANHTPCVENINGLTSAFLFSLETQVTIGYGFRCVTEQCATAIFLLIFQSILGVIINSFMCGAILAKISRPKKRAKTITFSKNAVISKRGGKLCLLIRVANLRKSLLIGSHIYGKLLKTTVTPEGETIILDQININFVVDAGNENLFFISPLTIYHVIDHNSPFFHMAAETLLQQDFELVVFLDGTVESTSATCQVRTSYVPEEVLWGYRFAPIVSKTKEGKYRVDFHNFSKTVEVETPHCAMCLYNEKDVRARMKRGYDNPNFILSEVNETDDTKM
S1P4 antagonist: blocks the human S1P4 receptor; O95977; S1P4-expressing cells, antagonist mode, reporter read-out; inhibition, % at 4.98 µM; 220,000 compounds, 0.26% hits; in the data active = inhibition above about 29%
Target sequence (O95977 whole entry, looked up): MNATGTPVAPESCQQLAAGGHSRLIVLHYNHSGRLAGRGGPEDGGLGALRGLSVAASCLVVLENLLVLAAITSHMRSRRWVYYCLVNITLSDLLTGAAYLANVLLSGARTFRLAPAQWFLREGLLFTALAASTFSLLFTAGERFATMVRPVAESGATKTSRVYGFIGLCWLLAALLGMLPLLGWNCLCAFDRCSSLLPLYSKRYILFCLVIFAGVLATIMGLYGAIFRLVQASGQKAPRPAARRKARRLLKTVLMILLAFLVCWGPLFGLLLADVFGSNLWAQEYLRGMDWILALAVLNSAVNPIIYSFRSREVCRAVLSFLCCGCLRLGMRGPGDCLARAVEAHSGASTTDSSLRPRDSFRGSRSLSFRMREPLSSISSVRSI
S1P4 agonist: human S1P4 receptor agonism | O95977 | S1P4-expressing cell line, agonist reporter assay | activation, % at 4.98 µM | 220,000 compounds, 0.35% hits | AID 1509; in the data active = activation above about 11%
KCC2 sec1: confirmation of human KCC2 transport modulators; HEK293-KCC2, thallium flux, FluoZin2 fluorescence; hits give high values; shares compounds with KCC2 mod; 3,700 compounds, 15% hits; normalised thallium flux (F/F0 slope) at 10 µM;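 active = thallium flux slope above the same plate's solvent-only control mean plus 3 SD; inconclusive = the two replicate wells disagree; inactive = no significant difference from solvent-only control wells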
KCC2 bumet counter: bumetanide-insensitive thallium flux in KCC2 cells with ouabain, counter-screen | 3,700 compounds, 49% hits | normalized thallium flux at 10 µM | shares compounds with KCC2 mod | HEK293-KCC2 + bumetanide/ouabain, thallium flux FluoZin2; hits give high values;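 active = thallium entry rate above the same plate's blocked-transporter control wells by more than 3 SD; inconclusive = the two repeat wells disagree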;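 also: raw slope of fluorescence over initial fluorescence between 10 and 20 s after thallium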
KCC2 secondary2: confirmation of human KCC2 transport modulators | HEK293-KCC2, thallium flux FluoZin2 fluorescence; actives lie on both sides; F/F0 rise rate, 10–20 s post-thallium | shares compounds with KCC2 mod | normalized thallium flux at 10 µM | AID 1715 | 3,700 compounds, 23% hits;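 active = thallium flux slope more than 3 SD above or below the plate's solvent-only control mean, mostly below; inconclusive = the two repeat wells disagreed; inactive = no significant shift from solvent-only controls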
HEK counter1: acts in parental HEK cells, KCC2 counter-screen; shares compounds with KCC2 mod; HEK293 parental cells, thallium flux FluoZin2, ouabain; baseline-ratio fluorescence slope, 10–20 s after thallium; thallium flux rate (normalised fluorescence) at 10 µM; 3,700 compounds, 46% hits;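 active = thallium flux rate significantly above the same plate's solvent-only control wells, beyond their mean plus 3 SD; inconclusive = the two replicate wells gave conflicting results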
KCC2 ouabain: KCC2 (human) modulation, ouabain retest. raw Tl+ flux slope (below DMSO = inhibition, above = activation) at 10 µM. shares compounds with KCC2 mod. HEK293-KCC2, thallium flux FluoZin2 fluorescence; bidirectional: low = inhibitor, high = activator. 3,700 compounds, 48% hits. AID 1717;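 active = thallium flux slope beyond 3 SD from same-plate DMSO control mean in most replicates, usually higher, sometimes lower; inconclusive = repeat tests gave conflicting results; inactive = no significant difference from controls in most replicates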;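 also: slope of initial-normalized fluorescence between seconds 10 and 20 after thallium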
HEK counter2: acts in parental HEK cells, second KCC2 counter-screen. shares compounds with KCC2 mod. HEK293 parental, thallium flux FluoZin-2 fluorescence slope. thallium flux slope at 10 µM. 3,700 compounds, 33% hits. AID 1718;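 active = thallium flux slope above the same plate's solvent-control mean plus 3 SD in both duplicate wells; inconclusive = duplicate wells that disagreed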;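 also: run without ouabain in cells lacking the KCC2 cotransporter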
Each line names hits and unclear results; the compound was inactive in the other large screens (follow-up assays come after a bar, where shown).

Cc1ccc(OCC(=O)NNC(=O)CSc2ncnc3sc(C)c(C)c23)cc1	KCC2 mod 13 (no result: ROMK mod) | KCC2 sec1 inactive | KCC2 bumet counter 0.016 | KCC2 secondary2 inactive | HEK counter1 0.02 | KCC2 ouabain 0.029 | HEK counter2 0.013
Cc1ccc(C)c(NC(=O)c2ccccc2O)c1	none
Oc1ccc(N=Nc2cccc(Cl)c2)cc1C=Nc1ccc(N2CCOCC2)cc1	none (no result: ROMK mod)
CCc1ccc(CNC(=O)Cn2nc(-c3ccc(C)cc3)ccc2=O)cc1	none
Cc1ccc(-c2cc(C(=O)Nc3ccccn3)c3ccccc3n2)o1	none
CCOC(=O)c1cc(C(C)=O)n2ccccc12	none (no result: KCC2 mod, S1P3 antagonist, ROMK mod)
CCOC(=O)CCC(NC(=O)CCCC(=O)NC(CCC(=O)OCC)C(=O)OCC)C(=O)OCC (stereo unspecified)	none (no result: ROMK mod)
Cc1cc(=O)n(Cc2ccc(OC(C)C)cc2)c(=S)[nH]1	none (no result: KCC2 mod) | KCC2 sec1 inconclusive | KCC2 bumet counter 0.015 | KCC2 secondary2 inactive | HEK counter1 0.016 | KCC2 ouabain inconclusive | HEK counter2 inactive
CCOC(=O)c1cc2c(nc1NC(=S)NCc1ccccc1)CCCC2	KCC2 mod 5.23 (no result: ROMK mod) | KCC2 sec1 inactive | KCC2 bumet counter 0.0296 | KCC2 secondary2 0.039 | HEK counter1 0.0384 | KCC2 ouabain 0.0633 | HEK counter2 0.0183
CCOCCCn1c(=S)[nH]c2ncccc2c1=O	KCC2 mod 5.27 (no result: ROMK mod) | KCC2 sec1 inactive | KCC2 bumet counter 0.0173 | KCC2 secondary2 inactive | HEK counter1 0.0178 | KCC2 ouabain inconclusive | HEK counter2 0.021
Cc1ccc(N/C(SCc2ccccc2C)=C(/C#N)C(=O)NCc2ccco2)cc1C	none (no result: S1P3 antagonist, ROMK mod)
COc1cccc(C(=O)CSc2nnc(-c3cccs3)o2)c1	none (no result: KCC2 mod, ROMK mod)
O=C(NC1CCCCC1)c1ccc(CNc2nc(=S)[nH]c3ccccc23)cc1	none
CCC(C)[C@@H](N)C(=O)N/N=C/c1cccc2nccnc12 (stereo partly specified)	none (no result: RAM inhibit, ROMK mod)
CC(/C=C\C=C\c1ccccc1)=N\NC(=O)c1cncc(Br)c1	KCC2 mod 13 | KCC2 sec1 inconclusive | KCC2 bumet counter 0.029 | KCC2 secondary2 inactive | HEK counter1 0.038 | KCC2 ouabain 0.031 | HEK counter2 0.017
COc1ccc(OC)c(-c2csc(NC(=O)c3ccc4c(c3)OCO4)n2)c1	KCC2 mod 6.7 | KCC2 sec1 inactive | KCC2 bumet counter inactive | KCC2 secondary2 inactive | HEK counter1 inactive | KCC2 ouabain inactive | HEK counter2 inactive
Cc1cc(Cl)cc(Cl)c1OCCOc1cccc2cccnc12	KCC2 mod -7 (no result: S1P3 antagonist) | KCC2 sec1 inactive | KCC2 bumet counter inactive | KCC2 secondary2 inactive | HEK counter1 inactive | KCC2 ouabain inactive | HEK counter2 inactive
O=C(CCNC(=O)c1ccccc1Cl)Nc1nc(-c2ccc(F)cc2)cs1	KCC2 mod -4.16 (no result: ROMK mod) | KCC2 sec1 inactive | KCC2 bumet counter inactive | KCC2 secondary2 inactive | HEK counter1 inactive | KCC2 ouabain 0.014 | HEK counter2 inactive
CCC(C)n1c(SCC(=O)NC(=O)c2cccn2C)nc2ccccc2c1=O (stereo unspecified)	KCC2 mod 22 | KCC2 sec1 0.016 | KCC2 bumet counter 0.096 | KCC2 secondary2 inactive | HEK counter1 0.037 | KCC2 ouabain 0.042 | HEK counter2 0.017
COc1ccc(OC)c(CCNC(=O)CS(=O)(=O)Cc2nc(-c3ccccc3C)oc2C)c1	none (no result: ROMK mod)
Cc1ccc(S(=O)(=O)c2nc(C)oc2NCc2ccccc2)cc1	none (no result: KCC2 mod, ROMK mod) | KCC2 sec1 inactive | KCC2 bumet counter inactive | KCC2 secondary2 inactive | HEK counter1 inactive | KCC2 ouabain inconclusive | HEK counter2 inactive
CCc1ccccc1NC(=S)N=Nc1c(O)n(C)c2ccc(S(=O)(=O)N3CCOCC3)cc12	KCC2 mod 11 | KCC2 sec1 0.014 | KCC2 bumet counter 0.086 | KCC2 secondary2 inactive | HEK counter1 0.031 | KCC2 ouabain 0.058 | HEK counter2 0.012
O=C(Nc1nc(-c2nc3ccccc3s2)cs1)C1COc2ccccc2O1 (stereo unspecified)	KCC2 mod 2.55 (no result: ROMK mod) | KCC2 sec1 inactive | KCC2 bumet counter 0.00832 | KCC2 secondary2 inactive | HEK counter1 inconclusive | KCC2 ouabain inactive | HEK counter2 0.0112
CCC(=O)N1c2ccccc2NC2=C(C(=O)CC(c3ccco3)C2)C1c1ccco1 (stereo unspecified)	none (no result: S1P3 antagonist)
CCOc1ncccc1C(=O)OCCN1C(=O)c2ccccc2C1=O	KCC2 mod 5.8 (no result: ROMK mod) | KCC2 sec1 inactive | KCC2 bumet counter inactive | KCC2 secondary2 inactive | HEK counter1 inactive | KCC2 ouabain inactive | HEK counter2 inactive
Cc1cc(N(CC(=O)NC(C)C)S(C)(=O)=O)ccc1Br	none
Cc1onc(-c2ccccc2Cl)c1C(=O)NC(=S)Nc1ccc(C(C)C)cc1	KCC2 mod 9.9 (no result: RAM inhibit, ROMK mod) | KCC2 sec1 inactive | KCC2 bumet counter 0.013 | KCC2 secondary2 inactive | HEK counter1 0.014 | KCC2 ouabain inconclusive | HEK counter2 0.013
O=C(O)c1ccccc1-c1ccccc1C(=O)Nc1cccc(-c2nc3ccccc3o2)c1	KCC2 mod -5.8 | KCC2 sec1 inactive | KCC2 bumet counter 0.0057 | KCC2 secondary2 0.026 | HEK counter1 inconclusive | KCC2 ouabain 0.013 | HEK counter2 inconclusive
CCCCNC(=S)N=Nc1c(O)[nH]c2ccccc12	KCC2 mod 25 | KCC2 sec1 inconclusive | KCC2 bumet counter 0.049 | KCC2 secondary2 inconclusive | HEK counter1 0.035 | KCC2 ouabain 0.04 | HEK counter2 0.025
COCCN(Cc1cc2cc(C)c(C)cc2nc1Cl)C(=O)N1CCOCC1	none
COC(=O)c1sccc1NC(=O)CC1NCCNC1=O (stereo unspecified)	none (no result: RAM inhibit)
CO/N=C/c1ccc(Oc2ccc(C)cc2)nc1	none (no result: KCC2 mod, S1P3 antagonist, ROMK mod)
Fc1ccc(NC(=S)Nc2ccc(Cl)cc2Cl)cc1	KCC2 mod 4.5 | KCC2 sec1 inactive | KCC2 bumet counter 0.042 | KCC2 secondary2 inactive | HEK counter1 0.016 | KCC2 ouabain inconclusive | HEK counter2 0.013
